Test results published in PubChem BioAssay (NCATS).
Results filed as inconclusive are left out. Active and inactive are the calls of the source. Unless noted, calls come from the whole dose curve; as a rule, active = well fitted curve in the direction sought with a large enough effect; inconclusive = small, poorly fitted or top-dose-only effect, or another doubt; inactive = no such curve, though single readings can be large; an effect the other way counts as inactive or inconclusive.

Tests used:
[1] = target: Beta-2 adrenergic receptor (Homo sapiens) (UniProt P07550); experiment: qHTS validation assay of beta-arrestin-biased ligands of beta2-adrenergic receptor (AID 485366); note: 0% is about no effect
Chain of Beta-2 adrenergic receptor (Homo sapiens) (P07550 whole entry, looked up): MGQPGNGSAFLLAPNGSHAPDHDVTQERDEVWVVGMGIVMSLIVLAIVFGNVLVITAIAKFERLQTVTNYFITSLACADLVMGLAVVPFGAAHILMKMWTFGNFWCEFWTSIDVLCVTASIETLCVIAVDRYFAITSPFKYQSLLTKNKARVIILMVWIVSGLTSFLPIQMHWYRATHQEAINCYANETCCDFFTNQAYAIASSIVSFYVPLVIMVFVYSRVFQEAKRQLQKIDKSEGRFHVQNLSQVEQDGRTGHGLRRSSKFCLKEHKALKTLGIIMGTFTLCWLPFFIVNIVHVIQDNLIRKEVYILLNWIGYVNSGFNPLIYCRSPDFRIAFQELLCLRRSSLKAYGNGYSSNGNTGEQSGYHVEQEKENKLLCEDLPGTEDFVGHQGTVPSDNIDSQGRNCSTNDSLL
Method in brief: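 Compound series up to 46 microM applied to beta2-AR/beta-arrestin Tango cells, 18 hr, 37 degrees C, 5% CO2. Read-out: tTA-driven luciferase luminescence, converted to %Activity; concentration-response curves assigned curve classes.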

[2] = Quantitative high throughput screen for delayed death inhibitors of the malarial parasite plastid, 96 hour incubation (AID 488745);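 note: luciferase-expressing P. falciparum in erythrocytes at 2% hematocrit and 0.1% parasitemia; series mostly up to about 29 µM; % is set by controls: 0 for no effect and ±100 for the full control effect; nearly all actives have a fitted effect of over 70% in size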
Method in brief: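 Readout is firefly luciferase luminescence from an integrated reporter in P. falciparum; lower signal marks inhibited growth. Cultures at 2% hematocrit and 0.1% parasitemia were treated with compound across two generations (96 h, 37 C, 5% CO2).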

[3] = Quantitative high throughput screen for delayed death inhibitors of the malarial parasite plastid, 48 hour incubation (AID 488752); note: % is set by controls: 0 for no effect and ±100 for the full control effect; nearly all actives have a fitted effect of over 65% in size
Method in brief: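 First, compound was pinned into RPMI 1640 medium containing 0.5% Albumax. Next, reporter-parasite-infected erythrocytes were added to 2% hematocrit and 0.1% parasitemia. After 48 h at 37 C under 5% CO2, luciferase detection reagent was added and luminescence read.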

[4] = target: Thioredoxin reductase 1, cytoplasmic (Rattus norvegicus) (UniProt O89049); experiment: qHTS Assay for Substrates of Mammalian Selenoprotein Thioredoxin Reductase 1 (TrxR1) (AID 488772);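 note: series mostly up to about 57 µM; 0% is about no effect; a drop in NADPH fluorescence below the no-compound background marks a TrxR1 substrate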
Chain of Thioredoxin reductase 1, cytoplasmic (Rattus norvegicus) (O89049 whole entry, looked up): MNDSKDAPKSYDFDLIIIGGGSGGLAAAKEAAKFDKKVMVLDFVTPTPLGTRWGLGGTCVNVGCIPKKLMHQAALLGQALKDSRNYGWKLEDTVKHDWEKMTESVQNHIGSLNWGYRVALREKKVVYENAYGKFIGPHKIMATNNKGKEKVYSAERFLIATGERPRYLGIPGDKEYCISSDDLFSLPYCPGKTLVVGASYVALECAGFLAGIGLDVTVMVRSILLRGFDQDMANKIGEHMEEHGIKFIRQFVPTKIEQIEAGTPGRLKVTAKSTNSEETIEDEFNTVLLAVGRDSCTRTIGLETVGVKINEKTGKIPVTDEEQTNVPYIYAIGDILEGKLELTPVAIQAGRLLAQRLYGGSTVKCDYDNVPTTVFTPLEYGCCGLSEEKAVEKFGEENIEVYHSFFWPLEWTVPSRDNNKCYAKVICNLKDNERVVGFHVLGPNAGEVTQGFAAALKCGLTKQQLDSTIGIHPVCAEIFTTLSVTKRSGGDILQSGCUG
Method in brief: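 In this dual-purpose format, potential substrates are identified from the first fluorescence read after selenite addition, not from the 8-minute delta. Rat enzyme is preincubated with NADPH and then with compound at ~22 deg C.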

[5] = target: Thioredoxin reductase 1, cytoplasmic (Rattus norvegicus) (UniProt O89049); experiment: qHTS Assay for Inhibitors of Mammalian Selenoprotein Thioredoxin Reductase 1 (TrxR1) (AID 488773); conditions: Potency: inhibition;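 note: drop in NADPH fluorescence over an 8 min run after selenite addition; series mostly up to about 57 µM; % is set by controls: 0 for no effect and ±100 for the full control effect; nearly all actives have a fitted effect of over 40% in size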
Method in brief: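 Inhibition is scored from the loss of NADPH fluorescence between first and last reads of an 8-min kinetic run. Selenite (400 uM) was the substrate, added after 15 min compound preincubation at room temperature.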

[6] = target: Flap endonuclease 1 (Homo sapiens) (UniProt P39748); experiment: qHTS Validation Assay for the Inhibitors of Human Flap endonuclease 1 (FEN1) (AID 488816); note: % is set by controls: 0 for no effect and ±100 for the full control effect
Chain of Flap endonuclease 1 (Homo sapiens) (P39748 whole entry, looked up): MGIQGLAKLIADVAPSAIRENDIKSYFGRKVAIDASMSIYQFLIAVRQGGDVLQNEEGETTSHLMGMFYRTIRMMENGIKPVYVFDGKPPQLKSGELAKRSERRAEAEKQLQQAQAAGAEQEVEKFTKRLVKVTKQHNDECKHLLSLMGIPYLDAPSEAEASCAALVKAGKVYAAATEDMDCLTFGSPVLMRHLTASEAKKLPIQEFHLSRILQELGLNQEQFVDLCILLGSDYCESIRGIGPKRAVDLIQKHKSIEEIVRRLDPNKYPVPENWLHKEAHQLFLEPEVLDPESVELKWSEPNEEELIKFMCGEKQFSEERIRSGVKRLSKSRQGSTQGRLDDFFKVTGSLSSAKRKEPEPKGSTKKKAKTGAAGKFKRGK
Method in brief: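 qHTS format: compounds and 10 nM FEN1 incubated 15 min at room temperature before adding 50 nM substrate. Cleavage followed by reads at 0 and 15 min; normalized data fitted to a four-parameter Hill curve.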

[7] = target: M-phase phosphoprotein 8 (Homo sapiens) (UniProt Q99549); experiment: qHTS Validation Assay for Inhibitors for MPP8 Chromodomain Interactions with Methylated Histone Tails (AID 488949);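 note: AlphaScreen signal from MPP8 chromodomain bound to biotinylated H3K9me3 peptide; top concentration of the series differs between compounds; % is set by controls: 0 for no effect and ±100 for the full control effect; nearly all actives have a fitted effect of over 55% in size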
Chain of M-phase phosphoprotein 8 (Homo sapiens) (Q99549 whole entry, looked up): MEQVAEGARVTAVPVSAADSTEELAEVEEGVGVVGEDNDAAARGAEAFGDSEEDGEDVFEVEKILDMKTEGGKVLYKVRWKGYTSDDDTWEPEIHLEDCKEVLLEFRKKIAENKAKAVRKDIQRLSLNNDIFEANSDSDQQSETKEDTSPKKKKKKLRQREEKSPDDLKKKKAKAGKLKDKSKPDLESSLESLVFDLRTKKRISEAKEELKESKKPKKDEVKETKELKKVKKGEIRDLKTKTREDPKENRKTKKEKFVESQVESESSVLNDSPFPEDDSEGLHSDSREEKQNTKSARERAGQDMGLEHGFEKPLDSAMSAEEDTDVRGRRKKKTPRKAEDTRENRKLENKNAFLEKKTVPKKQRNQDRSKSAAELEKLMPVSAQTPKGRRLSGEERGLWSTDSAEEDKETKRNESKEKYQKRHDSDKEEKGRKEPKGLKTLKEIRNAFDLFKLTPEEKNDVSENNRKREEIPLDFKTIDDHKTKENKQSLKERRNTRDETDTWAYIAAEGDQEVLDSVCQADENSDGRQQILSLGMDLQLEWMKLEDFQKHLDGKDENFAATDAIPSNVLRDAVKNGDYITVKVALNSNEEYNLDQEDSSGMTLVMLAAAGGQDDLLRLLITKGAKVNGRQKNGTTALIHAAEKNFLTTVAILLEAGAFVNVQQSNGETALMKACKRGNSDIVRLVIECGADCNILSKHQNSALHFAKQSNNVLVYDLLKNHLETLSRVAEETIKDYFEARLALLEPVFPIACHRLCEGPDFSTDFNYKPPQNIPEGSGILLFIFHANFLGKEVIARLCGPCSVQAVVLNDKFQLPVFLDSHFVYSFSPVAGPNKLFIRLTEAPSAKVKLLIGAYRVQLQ
Method in brief: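 Disruption of the preformed MPP8–trimethyl-H3K9 peptide complex (both 50 nM, 30 min, RT) is measured after 30 min compound exposure, using AlphaScreen proximity beads; aurintricarboxylic acid titration serves as plate control.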

[8] = target: Chromobox protein homolog 1 (Homo sapiens) (UniProt P83916); experiment: qHTS Validation Assay for Inhibitors of HP1-beta Chromodomain Interactions with Methylated Histone Tails (AID 488953);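 note: loss of AlphaScreen luminescence from HP1-beta binding biotinylated H3K9me3 peptide; series mostly up to about 110 µM; % is set by controls: 0 for no effect and ±100 for the full control effect; nearly all actives have a fitted effect of over 50% in size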
Chain of Chromobox protein homolog 1 (Homo sapiens) (P83916 whole entry, looked up): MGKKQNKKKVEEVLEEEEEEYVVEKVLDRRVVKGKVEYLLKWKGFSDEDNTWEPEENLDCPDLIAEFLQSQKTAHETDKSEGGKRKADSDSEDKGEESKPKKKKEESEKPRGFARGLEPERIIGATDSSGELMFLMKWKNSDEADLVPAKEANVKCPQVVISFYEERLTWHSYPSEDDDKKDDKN
Method in brief: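 Disruption of preformed HP1-beta:H3K9me3 peptide complexes (both 50 nM, PBS pH 7.4 with 0.01% Tween-20) is measured by AlphaScreen after 30 min compound exposure at room temperature, using streptavidin donor and nickel chelate acceptor beads at 10 ug/mL final.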

[9] = target: Methanococcus maripaludis chaperonin (MmCpn) (UniProt Q6LX38); experiment: High-Throughput Screening for Modulators of Cytosolic Chaperonin Activity: MmCpn Primary Screen (AID 488978);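 note: 50 nM MmCpn enzyme hydrolysing 30 µM ATP at 37 °C; 0% is about no effect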
Chain of Methanococcus maripaludis chaperonin (MmCpn) (Q6LX38 1-543): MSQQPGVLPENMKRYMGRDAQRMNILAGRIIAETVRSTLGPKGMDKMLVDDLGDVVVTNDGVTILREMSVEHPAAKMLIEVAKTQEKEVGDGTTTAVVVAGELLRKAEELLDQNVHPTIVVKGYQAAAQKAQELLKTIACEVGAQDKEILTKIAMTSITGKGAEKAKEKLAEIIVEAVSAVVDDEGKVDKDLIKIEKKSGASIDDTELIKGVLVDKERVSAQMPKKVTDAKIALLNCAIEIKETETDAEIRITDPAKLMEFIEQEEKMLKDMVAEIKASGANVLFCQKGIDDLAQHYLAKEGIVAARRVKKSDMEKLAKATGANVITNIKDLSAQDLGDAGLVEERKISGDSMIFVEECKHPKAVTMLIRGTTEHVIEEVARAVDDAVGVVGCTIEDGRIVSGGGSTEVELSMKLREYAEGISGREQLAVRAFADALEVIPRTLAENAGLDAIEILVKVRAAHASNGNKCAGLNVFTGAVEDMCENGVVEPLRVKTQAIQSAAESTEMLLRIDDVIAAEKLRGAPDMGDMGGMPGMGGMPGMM
Method in brief: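 Measures ATPase turnover of the M. maripaludis chaperonin (50 nM final) against 30 uM ATP over 10 min at 37C, with compound added 5 min beforehand at room temperature. ADP is quantified by HTRF immunodetection.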

[10] = target: Transient receptor potential cation channel subfamily V member 1 (Homo sapiens) (UniProt Q8NER1); experiment: HTS Assay for Compounds that Act as Enhancers of the Vanilloid Receptor 1 (AID 488979); note: 0% is about no effect
Chain of Transient receptor potential cation channel subfamily V member 1 (Homo sapiens) (Q8NER1 whole entry, looked up): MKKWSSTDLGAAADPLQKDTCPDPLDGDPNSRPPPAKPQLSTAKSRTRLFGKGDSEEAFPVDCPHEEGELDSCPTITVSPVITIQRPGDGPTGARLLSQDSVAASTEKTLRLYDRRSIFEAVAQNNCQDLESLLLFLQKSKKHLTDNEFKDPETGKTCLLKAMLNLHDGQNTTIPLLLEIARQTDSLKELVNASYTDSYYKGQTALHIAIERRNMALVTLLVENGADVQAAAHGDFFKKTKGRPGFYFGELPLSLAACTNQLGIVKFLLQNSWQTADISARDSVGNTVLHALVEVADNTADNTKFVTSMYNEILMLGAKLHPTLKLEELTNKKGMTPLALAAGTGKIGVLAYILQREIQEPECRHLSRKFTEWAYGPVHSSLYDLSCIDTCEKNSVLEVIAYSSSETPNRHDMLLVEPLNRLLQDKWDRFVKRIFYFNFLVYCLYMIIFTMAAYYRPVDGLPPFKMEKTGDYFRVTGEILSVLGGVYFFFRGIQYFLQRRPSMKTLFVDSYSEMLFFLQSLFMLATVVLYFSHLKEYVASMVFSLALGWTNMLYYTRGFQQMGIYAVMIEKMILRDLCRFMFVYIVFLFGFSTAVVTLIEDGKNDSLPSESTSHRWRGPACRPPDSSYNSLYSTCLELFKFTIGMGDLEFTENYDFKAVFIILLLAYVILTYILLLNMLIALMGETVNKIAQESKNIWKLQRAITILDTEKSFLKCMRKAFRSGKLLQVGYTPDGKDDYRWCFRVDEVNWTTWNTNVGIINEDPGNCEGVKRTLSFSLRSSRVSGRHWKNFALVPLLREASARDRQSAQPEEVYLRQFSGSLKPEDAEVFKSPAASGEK
Method in brief: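 Calcium influx kinetics via Fluo-8 (480/520 nm) in TRPV1-expressing cells, 2000/well cultured overnight at 35.5C. Compound-alone read 3 min (agonist phase), followed by EC20 capsaicin challenge for 2 min (enhancer phase).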

[11] = target: Thyrotropin receptor (Homo sapiens) (UniProt P16473); experiment: qHTS Assay for Antagonists of the Thyroid Stimulating Hormone Receptor (AID 488980); note: series mostly up to about 58 µM; 0% is about no effect
Chain of Thyrotropin receptor (Homo sapiens) (P16473 whole entry, looked up): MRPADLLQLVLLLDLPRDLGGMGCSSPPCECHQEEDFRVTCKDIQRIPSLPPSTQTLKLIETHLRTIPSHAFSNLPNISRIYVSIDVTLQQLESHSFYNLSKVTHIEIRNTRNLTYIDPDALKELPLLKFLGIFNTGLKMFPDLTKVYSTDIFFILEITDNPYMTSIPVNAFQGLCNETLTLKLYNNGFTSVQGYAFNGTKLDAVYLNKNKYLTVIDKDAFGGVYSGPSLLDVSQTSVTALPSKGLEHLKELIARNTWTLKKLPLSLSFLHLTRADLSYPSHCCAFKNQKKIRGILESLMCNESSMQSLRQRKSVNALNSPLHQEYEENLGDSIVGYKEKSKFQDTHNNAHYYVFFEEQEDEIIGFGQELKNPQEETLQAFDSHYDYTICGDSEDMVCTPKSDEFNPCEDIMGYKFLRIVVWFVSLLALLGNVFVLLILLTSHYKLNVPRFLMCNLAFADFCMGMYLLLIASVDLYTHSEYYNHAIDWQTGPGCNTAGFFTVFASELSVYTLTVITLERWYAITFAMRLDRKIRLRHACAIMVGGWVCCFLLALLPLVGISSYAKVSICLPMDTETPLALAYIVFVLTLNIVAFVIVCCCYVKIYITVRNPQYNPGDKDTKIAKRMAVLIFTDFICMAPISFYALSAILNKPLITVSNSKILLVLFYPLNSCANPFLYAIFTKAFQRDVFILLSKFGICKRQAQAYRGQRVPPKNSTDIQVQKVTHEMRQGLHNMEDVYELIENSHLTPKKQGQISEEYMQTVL
Method in brief: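 Cells expressing human TSHR (HEK293) are dispensed in HBSS/HEPES containing 70 uM RO 20-1724, compound is added, then TSH at EC80 (4 nM final). Antibody in lysis buffer follows, 30 minutes at room temperature before HTRF detection.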

[12] = target: D(1A) dopamine receptor (Homo sapiens) (UniProt P21728); experiment: HTS Assay for Allosteric Agonists of the Human D1 Dopamine Receptor: Primary Screen for Agonists (AID 488981); note: 0% is about no effect
Chain of D(1A) dopamine receptor (Homo sapiens) (P21728 whole entry, looked up): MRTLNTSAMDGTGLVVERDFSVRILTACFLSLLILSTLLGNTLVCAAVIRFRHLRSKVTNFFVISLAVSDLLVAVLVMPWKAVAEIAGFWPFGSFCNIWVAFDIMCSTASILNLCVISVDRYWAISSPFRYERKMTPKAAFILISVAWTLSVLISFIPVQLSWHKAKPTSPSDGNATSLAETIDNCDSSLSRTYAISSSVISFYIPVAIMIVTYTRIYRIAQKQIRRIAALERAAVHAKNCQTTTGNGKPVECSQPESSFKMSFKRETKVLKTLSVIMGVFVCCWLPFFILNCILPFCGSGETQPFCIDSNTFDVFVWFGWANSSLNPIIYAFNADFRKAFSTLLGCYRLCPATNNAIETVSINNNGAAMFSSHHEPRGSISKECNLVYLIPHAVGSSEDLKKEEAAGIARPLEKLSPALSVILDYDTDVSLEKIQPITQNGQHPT
Method in brief: (§1)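 Calcium flux in an inducible, force-coupled HEK293 Trex D1 line (overnight at 30 C): agonist mode is the 180 s kinetic read after compound; potentiator mode is the following 180 s read after dopamine at EC20.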

[13] = target: D(1A) dopamine receptor (Homo sapiens) (UniProt P21728); experiment: HTS Assay for Allosteric Agonists of the Human D1 Dopamine Receptor: Primary Screen for Potentiators (AID 488982); note: 0% is about no effect
Method in brief: as §1

[14] = target: D(1A) dopamine receptor (Homo sapiens) (UniProt P21728); experiment: HTS Assay for Allosteric Agonists of the Human D1 Dopamine Receptor: Primary Screen for Antagonists (AID 488983);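 note: calcium flux response to an EC80 dopamine challenge measured with no-wash dye; % is set by controls: 0 for no effect and ±100 for the full control effect; nearly all actives have a fitted effect of over 65% in size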
Method in brief: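 Kinetic fluorescence at 1 cycle/sec tracked intracellular calcium in force-coupled, tetracycline-inducible HEK293 T-REx D1 cells. Loss of response to an EC80 dopamine dose, given 180 s after compound, marked antagonists.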

[15] = Validation screen for small molecules that induce genotoxicity in human embryonic kidney (HEK293T) cells expressing luciferase-tagged ELG1 (AID 493106); note: 0% is about no effect
Method in brief: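 Cells were dispensed at 2,000 per well, then 23 nL compound or DMSO was pinned in. After 16 hr at 37 °C and 5% CO2, ONE-Glo reagent was added. Luciferase activity was measured following 30 min at room temperature.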

[16] = target: ATPase family AAA domain-containing protein 5 (Homo sapiens) (UniProt Q96QE3); experiment: Validation screen for small molecules that inhibit ELG1-dependent DNA repair in human embryonic kidney (HEK293T) cells expressing luciferase-tagged ELG1 (AID 493107);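 note: cells co-treated with the DNA-damaging agent 5-fluorouridine alongside compound; series mostly up to about 46 µM; % is set by controls: 0 for no effect and ±100 for the full control effect; inhibitors lower the ELG1-luciferase luminescence signal; nearly all actives have a fitted effect of over 70% in size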
Method in brief: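 Cells are dispensed in 1536-well format, then 5-fluorouridine and compound are pinned in. After a 16 hr incubation at 37 °C and 5% CO2, ONE-Glo is added and luciferase measured on a CCD imager.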

[17] = target: Thyrotropin-releasing hormone receptor (Homo sapiens) (UniProt P34981); experiment: qHTS for Small Molecule Agonists and Allosteric Enhancers of Human TRH Receptor: Validation Screen for Agonists (AID 493127;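 active = calcium activation more than 3 SD above the typical response in the agonist read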;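 note: intracellular calcium rise by fluo-8 fluorescence before TRH EC20 addition; 0% is about no effect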); conditions: TRH receptor agonist cell assay; at 2 µM; stronger effect = higher value
Method in brief: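 Compounds are added by online pintool to dye-loaded TRHR cells while fluorescence is recorded every second. A rise in calcium signal during the agonist read marks activation; a later 10 nM TRH addition (EC20) serves the separate enhancer mode.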

[18] = target: ATP-dependent 6-phosphofructokinase (Trypanosoma brucei brucei) (UniProt O15648); experiment: qHTS Validation Assay to Find Inhibitors of T. brucei phosphofructokinase (AID 485368)
Method in brief: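 qHTS format, up to 57 uM. PFK 1.25 nM; F6P 0.5 mM; ATP 0.1 mM; 5 mM MgCl2, 0.01% Tween20, 0.1% BSA; 0.1 M TEA pH 8.0; 45 min RT; ADP-Glo readout; no-enzyme control = full inhibition.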

CCOC(=O)C12CC1/C(=N/O)c1ccccc1O2 (configuration not stated)
inactive: outcome [1] | Potency [2] | Potency [3] | outcome [4] | Potency [5] | Potency [6] | Potency [7] | Potency [8] | outcome [9] | outcome [10] | outcome [11] | Potency [12] | Potency [13] | Potency [14] | Potency [15] | Potency [16] | activation [17] -3.94%

NC[C@@H]1O[C@H](c2ccccc2)Cc2c1ccc(O)c2O
inactive: outcome [1] | Potency [18] | outcome [4] | Potency [5] | Potency [7] | Potency [8] | outcome [9] | Potency [12] | Potency [13] | Potency [15] | Potency [16]

O=C(O)Cc1c[nH]c2ccc(O)cc12
inactive: outcome [1] | Potency [18] | outcome [4] | Potency [6] | Potency [7] | Potency [8] | outcome [9] | outcome [10] | outcome [11] | Potency [12] | Potency [15] | Potency [16] | activation [17] -0.188%

N[C@@H](CCCC(=O)O)C(=O)O
inactive: outcome [1] | Potency [2] | Potency [3] | outcome [4] | Potency [5] | Potency [6] | Potency [7] | Potency [8] | outcome [9] | outcome [10] | outcome [11] | Potency [12] | Potency [13] | Potency [14] | Potency [15] | Potency [16]
